Our source for the outcome values is PubChem BioAssay (NCATS).

SMILES strings stand for the structures. The source made the active and inactive calls. Calls follow the shape of the dose curve; as a rule, active = well fitted inhibition curve with a large enough effect; inconclusive = small, poorly fitted or top-dose-only effect; inactive = no such curve, though single readings can be large or run the other way.

The target of this assay is Single-stranded DNA cytosine deaminase (Homo sapiens) (UniProt Q9GZX7). Description: Validation qHTS assay for inhibitors of Activation Induced Cytidine Deaminase (AID): AID signal (AID 1347429). The conditions noted are these: Recombinant AID, FRET ssDNA deamination with UDG, fluorescence; series mostly up to 115 µM. The text has this: Assay Provider (PI) Patricia Gearhart Ph.D. National Institute on Aging National Institute of Health (NIH), Bethesda, MD Assay Provider (PI) Rahul Kohli Ph.D. Perelman School of Medicine University of Pennsylvania, Philadelphia, PA Activation-Induced Deaminase (AID) is a cytosine deaminase which converts cytosine into uracil within stretches of ssDNA. The presence of uracil in DNA initiates a cascade of mutagenic DNA repair to introduce point mutations and DNA double strand breaks. Specific targeting of AID to the immunoglobulin heavy chain loci (Igh) promotes mutagenesis in the antibody variable region for somatic hypermutation (SHM) or switch regions leading to class switch recombination (CSR). However, AID also plays a role in accumulating unnecessary mutations across the genome. Mis-targeting of AID results in the initiation of tumor development and leads to greater drug resistance among cancer cells when continually expressed. To identify an AID inhibitor, a small molecule library will be screened in collaboration with NCATS core facility at NIH. To confirm biological function, inhibitors will be examined in an in vitro murine B-cell activation assay and subsequent secondary validation screens. Top molecules will be further screened to identify inhibitory efficacy against a wild type primary splenocytes assay. Using these approaches, we hope to identify a small molecule with great efficacy and low toxicity for use as a molecular probe to further characterize AID's intricacies, or even as a therapeutic. A FRET based analysis of cytosine deamination, was developed to identify potential inhibitors of AID catalytic activity. This screen has two signal output, Read 1 evaluates the AID inhibition response. The second readout (Read 2) evaluates UDG response and is uses as a counterscreen to exclude false positive inhibitors. Inhibition in AID and inactivity in the UDG signal is the desired outcome for this assay.
Single-stranded DNA cytosine deaminase (Homo sapiens), sequence (Q9GZX7 whole entry, looked up): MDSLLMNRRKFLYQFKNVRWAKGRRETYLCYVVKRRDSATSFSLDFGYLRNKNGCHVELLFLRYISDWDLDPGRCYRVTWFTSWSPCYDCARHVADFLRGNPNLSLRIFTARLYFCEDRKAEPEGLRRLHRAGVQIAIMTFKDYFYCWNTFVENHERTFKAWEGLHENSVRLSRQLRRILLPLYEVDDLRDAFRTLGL
PROTOCOL TABLE SEQUENCE No. (e.g., 1, 2, 3, etc.); […] (e.g., Cells, Incubation, Reagent, etc.); VALUE; DESCRIPTION 1a; Reagent; 3 uL; [4/3x] […] 250 nM DJC20 / 250 nM DJC23 [Substrate] 5; Time; 4 hr; incubation at room temperature 6; Reagent; 4 uL; [2x] 250 mM NaOH 7; Time; 15 sec; centrifuge at 1000 rpm 8; Time; 30 min; incubation at room temperature 9a; Detection; fluorescence (Read 1: AID); EnVision (PerkinElmer) plate reader, 540 excitation and 590 emission filters 9b; Detection; fluorescence (Read 2: UDG); EnVision (PerkinElmer) plate reader, 560 excitation and 665 emission filters NOTES (numbers refer to sequence above) 1a; Reagents were dispensed in a medium-binding black solid-bottom Greiner plates (789176F) using a BioRptr liquid dispenser. Dispense 3 uL of [4/3x] 1 uM AID (provided by Kohli lab) and [4/3x] 2 U/mL UDG (NEB M0280L) into columns 1, 2, 5 to 48. 1b; Dispense 3 uL of [4/3x] 2 U/mL UDG into column 3. 1c; Dispense 3 uL of [4/3x] 1 uM AID into column 4. 2a; Compound ([…] [uM] (0.64; 3.2; 16; 80; 400; 2,000; 10,000; 20,000) double pin-transferred (Dip Factor = 2) using the Kalypsys (Wako USA) pintool equipped with a 1536 pinhead for a final concentration range of 7.32 nM - 114 uM. 2b; 10 mM Aurintricarboxylic Acid (Sigma A1895) (ATA, 8-point, n = 2, 1:2.5 dilution in column 2) double pin-transferred (Dip Factor = 2) using the Kalypsys (Wako USA) pintool equipped with a 1536 pinhead for a [final] range of 186 nM - 114 uM. 3; Room temperature incubation. 4; Dispense 1 uL of substrate mixture from the Kohli lab [4x] […] DJC20 and [4x] 250 nM DJC23 into columns 1 to 48 . 5; Room temperature incubation. 6; Dispense 4 uL of substrate mixture [2x] 250 mM NaOH into columns 1 to 48. 7; Centrifugation step to remove bubbles. 8; Room temperature incubation 9a; Fluorescence signal (column label AID) was read using the EnVision plate reader. Excitation filter = 540(8) nm, barcode = 311; Emission filter = 590(20) nm, barcode = 217; Mirror = D555, barcode = 405. […]
(In general: qHTS replaces the single test concentration by a dilution series.)
For `COc1cc2ncnc(Nc3cccc(Cl)c3)c2cc1OC`, the outcome was inactive.

Take `CCCCS(=N)(=O)CCC(N)C(=O)O` (stereo unspecified): the outcome was inactive.

Turning to `O=C(O)C1CCCN(CCC=C(c2ccccc2)c2ccccc2)C1` (stereo unspecified), the outcome was inactive.

For `CC(C)NCC(O)c1ccc(NS(C)(=O)=O)cc1` (stereo unspecified), the outcome was inactive.

`Cc1ccc(S(=O)(=O)N[C@@H](Cc2ccccc2)C(=O)CCl)cc1`: the outcome was inactive.

As to `Nc1nc(N)c2nc(CNc3ccc(C(=O)NC(CCC(=O)O)C(=O)O)cc3)cnc2n1` (stereo unspecified), the outcome was inactive.

Consider `CCN(CC)CCn1c(=O)c(Cc2ccc(OC)cc2)nc2ccccc21`, for which the outcome was inactive.

Consider `NC(=O)c1cccc(N)c1`, for which the result was inactive.

Take `CC1=C(C(=O)O)N2C(=O)[C@@H](NC(=O)C(N)c3ccccc3)[C@H]2SC1` (stereo partly specified): the result was inactive.

On to `CC1CC2C3CCC4=CC(=O)C=C[C@]4(C)[C@@]3(F)[C@@H](O)C[C@]2(C)[C@@]1(O)C(=O)CO` (stereo partly specified), for which the outcome was inactive.

`CC(=O)[C@H]1CC[C@H]2[C@@H]3CCC4=CC(=O)CC[C@]4(C)[C@H]3CC[C@]12C`: the result was inactive.

`OCc1ccc(-c2nn(Cc3ccccc3)c3ccccc23)o1`: the outcome was inactive.

For the compound `COc1cc2nc(N3CCCN(C)CC3)nc(NC3CCN(Cc4ccccc4)CC3)c2cc1OC`, the result was inactive.

In the case of `NC(=O)c1ccc2[nH]ccc2c1`, the result was inactive.

Consider `CCN(CC)CC#CCOC(=O)C(O)(c1ccccc1)C1CCCCC1` (stereo unspecified), for which the result was inactive.

For the compound `CCN1CCCC1CNC(=O)c1cc(S(N)(=O)=O)ccc1OC` (stereo unspecified), the outcome was inactive.
